CCT modulator: High-Throughput Screening for Modulators of Cytosolic Chaperonin Activity; purified chaperonin ATPase assay, HTRF ADP detection, 30 min; hit rate 0.3% among 360,000; AID 651819, 2012; activity change, % (concentration not given with the values), hits read low; in the data active = activity change below about -30%
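TRiC at 40 or 20 nM final (batch-dependent) in 30 mM Tris pH 7.4, 100 mM KCl, 5 mM MgCl2, 1 mM DTT, with compound at single 76 uM and 10 uM ATP, 30 min at 37 deg C. ADP detected by HTRF Transcreener, 665/615 ratio.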
Akt phos inh: HTS Assay for Inhibitors of Akt Phophorylation: Primary Screen | activity change, % for hits at 50 µM | Neuro2A IGF-stimulated pAkt S473 HTRF, 20 min; stronger effect = lower value | hit rate 0.32% among 360,000; in the data active = activity change below about -80%; inconclusive = mostly about -51% to -80%
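Neuro2A cells (4,500/well, DMEM with 0.5% FBS) were treated with compound at a single 50 µM final concentration, stimulated with 6 nM IGF for 20 min at 37 °C, and lysed. Phospho-Akt Ser473 was read by HTRF as 665/615 ratio ×10^4.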
Six1-Eya2 inh: qHTS Assay for Inhibitors of the Six1/Eya2 Interaction. AlphaScreen GST-Six1/His-Eya2 binding, biochemical; stronger effect = lower value. Homeobox protein SIX1 (Homo sapiens) + Protein phosphatase EYA2 (Homo sapiens), …. activity change, % (no concentration beside the values). hit rate 0.56% among 360,000
Target sequence (O00167 whole entry, looked up): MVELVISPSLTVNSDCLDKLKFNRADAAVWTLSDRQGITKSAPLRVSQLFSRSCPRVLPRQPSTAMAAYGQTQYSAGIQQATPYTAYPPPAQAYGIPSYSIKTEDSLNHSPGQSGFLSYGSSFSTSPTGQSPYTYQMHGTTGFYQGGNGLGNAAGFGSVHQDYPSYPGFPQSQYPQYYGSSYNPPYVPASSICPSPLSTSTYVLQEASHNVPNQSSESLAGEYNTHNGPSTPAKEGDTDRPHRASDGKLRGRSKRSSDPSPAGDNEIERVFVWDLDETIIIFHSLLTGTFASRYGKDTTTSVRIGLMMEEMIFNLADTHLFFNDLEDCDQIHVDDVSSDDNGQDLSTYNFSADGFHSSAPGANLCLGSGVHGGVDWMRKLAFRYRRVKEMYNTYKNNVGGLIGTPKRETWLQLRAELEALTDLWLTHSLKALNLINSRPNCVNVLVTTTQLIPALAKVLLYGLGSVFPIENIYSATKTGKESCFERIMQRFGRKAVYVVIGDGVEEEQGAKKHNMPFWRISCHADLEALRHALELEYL
Target sequence (Q15475 whole entry, looked up): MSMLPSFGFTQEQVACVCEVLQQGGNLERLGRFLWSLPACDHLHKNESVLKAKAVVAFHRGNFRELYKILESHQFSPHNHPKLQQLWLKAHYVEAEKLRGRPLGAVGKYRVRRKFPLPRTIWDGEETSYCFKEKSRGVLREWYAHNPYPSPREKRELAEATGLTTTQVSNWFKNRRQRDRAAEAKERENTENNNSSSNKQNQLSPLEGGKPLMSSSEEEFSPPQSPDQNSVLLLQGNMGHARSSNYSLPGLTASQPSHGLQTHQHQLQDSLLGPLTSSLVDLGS
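AlphaScreen with GST-Six1 and His-Eya2 (5X mix: 250 nM and 500 nM), glutathione donor and nickel acceptor beads; buffer 50 mM Tris pH 8.0, 300 mM NaCl, 1 mM TCEP; 1 h at 37 C in the dark.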
CtBP-E1A inh: qHTS Assay for Inhibitors of the CtBP/E1A Interaction; AlphaScreen GST-E1A/His-CtBP binding, 1536-well; stronger effect = lower value; activity change, % (concentration not given with the values); hit rate 0.49% among 340,000; AID 651724, 2012
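GST-E1A and His-tagged CtBP (125 nM each as 5X stock) were preincubated with pin-transferred compound for 2 h at 37 °C in the dark, then glutathione donor and nickel acceptor beads were added for 1 h before AlphaScreen reading.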
* = called active by the depositor; i = inactive; ? = inconclusive; nt = no result given. Shown are actives, neighbours in structure and some others; about 1.2% of the full set was active somewhere. Cut-off read from the data, not from the text of the source, unless noted: active = activity change below about -65%; inconclusive = mostly about -30% to -63%; inactive = weaker than that. % is set by controls: 0 for no effect and ±100 for the full control effect.

SMILES	CCT modulator	Akt phos inh	Six1-Eya2 inh	CtBP-E1A inh
N#Cc1ccc(N2CCCC2C(=O)O)c([N+](=O)[O-])c1 (stereo not given)	0.8	-118.0%*	3.5	4.5
CCOC(=O)CSc1ncnc2c1sc1nc(N3CCOCC3)c3c(c12)CCCC3	-1.4	-84.2%*	1.1	8.5
COC(=O)C1=NNC2(c3ccc(Cl)cc3)C(=O)N(c3ccccc3)C(=O)C12 (stereo not given)	2.1	i	13.4	17.4
CC(=O)Nc1ccc(NC(=O)CSc2ccc3nnc(-c4cccnc4)n3n2)cc1	-1.6	i	-8.9	-22.3
CCCNC(=O)c1ccc2nc(-c3ccccc3)c(-c3ccccc3)nc2c1	-2.4	-120.3%*	-3.7	-2.1
CCN(CC)S(=O)(=O)c1ccc(N2CCOCC2)c(NC(=O)C23CC4CC(CC(Cl)(C4)C2)C3)c1	-71.8*	i	-6.0	-0.7
Oc1ccc(Cc2ccccc2)c2cccnc12	-3.2	i	-75.3*	-92.1*
O=C(CCN1CCOCC1)N/N=C/c1cc(Br)cc(Br)c1O	-1.9	i	-83.5*	-72.6*
CCOC(=O)c1ccc(COC(=O)CCc2nc3ccccc3[nH]c2=O)o1	0.7	-103.0%*	6.2	0.9
O=C(Oc1ccc(Cl)c2cccnc12)N1CCOCC1	1.3	i	1.4	-1.0
COc1cc2c(cc1[N+](=O)[O-])-c1ccc([N+](=O)[O-])cc1C2=NNC(N)=S	0.9	i	-72.5*	?
Oc1ccc(/C=N/Nc2nccnc2Cl)c(O)c1	1.3	i	-92.2*	-95.9*
CCc1ccc(-c2cc(C)no2)cc1S(=O)(=O)N1CC(=O)Nc2ccccc21	-1.3	i	-0.2	-0.3
CC(C)n1nc(C(=O)Nc2cccc(S(=O)(=O)N3CCCCC3)c2)c2ccccc2c1=O	-2.6	i	-0.6	-4.7
Cc1cccc(COC[C@H](Cc2ccccc2)N2CCN(C(=O)c3ccc(Cl)c(Cl)c3)CCC2=O)c1	-0.8	i	14.6	0.0
N#Cc1nc(-c2ccc(OCc3ccccc3)cc2)oc1NCc1cccnc1	-35.9*	i	-23.8	-13.4
Cc1cccc(Nc2nn3c(=O)c4ccccc4nc3s2)c1	-1.1	-101.6%*	-6.2	-22.9
O=S(=O)(/C=C/c1ccccc1)N1CCN(c2ccccc2)CC1	-3.6	i	8.3	9.5
C=CCc1cccc(/C=N/NC(=O)C[n+]2ccccc2)c1O	-17.3	i	-89.3*	-91.1*
N#Cc1cccc(NC(=O)CSc2nnc(-c3n[nH]c4ccccc34)o2)c1	-0.8	i	-25.8	-86.6*
O=C(/C=C/c1ccco1)Nc1nc(-c2ccccn2)cs1	-0.6	i	-73.9*	nt
COC(=O)c1sccc1-c1ccc(C(=O)Nc2ccccc2)o1	-1.1	-128.2%*	-8.2	-1.5
Nc1nnnn1CC(=O)N/N=C/c1cc([N+](=O)[O-])ccc1O	-8.9	i	-86.7*	-80.8*
Cc1cc(C(=O)N/N=C/c2c(C)[nH]n(-c3ccccc3)c2=O)n[nH]1	-7.7	i	-90.5*	-93.8*
Cn1c2ccccc2c2cc(/C=N/NC(=O)c3cc(O)ccc3O)ccc21	-3.2	i	-68.7*	?
SMILES	CCT modulator	Akt phos inh	Six1-Eya2 inh	CtBP-E1A inh
CCOc1cc(N2CCOCC2)c(OCC)cc1NC(=O)C(NC(=O)c1ccco1)C(C)C (stereo not given)	1.9	i	4.7	-5.7
O=C(NCC(O)c1ccc2ccccc2c1)c1c(F)cccc1F (stereo not given)	-1.6	i	1.0	2.6
COc1ccc(C(=O)NC(=S)Nc2ccc(N3CCCC3)cc2)cc1	-0.3	i	-20.0	-13.5
CCSc1nnc(NC(=O)c2ccc(Br)s2)s1	-3.6	-81.3%*	1.1	-4.2
Cc1[nH]n(-c2ccccc2)c(=O)c1/C=N/NC(=O)c1cccc(F)c1	1.3	i	-92.3*	nt
CCc1nc2ccc(C(=O)NCCCn3ccnc3)cn2c1N(C)C(=O)COc1ccccc1	-0.6	i	6.9	2.0
COc1ccc(S(=O)(=O)N(CC(C)C)CC(C)C)c2cccnc12	-0.5	i	-17.2	-8.6
COc1ccc(C(=O)NCCCN2CCOCC2)cc1	-6.0	i	-1.2	nt
NC(=O)c1cc(N=Nc2c(N)[nH]n(-c3c(Cl)cc(Cl)cc3Cl)c2=O)ccc1Cl	-2.8	i	-11.0	nt
COc1cc([N+](=O)[O-])cc(/C=N/NC(=O)C(C)Nc2cccc(C)c2)c1O (stereo not given)	-3.5	i	-20.9	?
CN1CCN(/C=N/C2=C(C#N)C(c3ccccc3)C3=C(CC(C)(C)CC3=O)O2)CC1 (stereo not given)	-34.3*	i	8.4	-5.7
CC(=O)C1(O)C(C)CC2C3CC(F)C4(O)CC(O)CCC4(C)C3CCC21C (stereo not given)	-1.5	i	-1.9	3.4
C/C(=N\NC(=O)C1COc2ccccc2O1)c1ccccn1 (stereo not given)	-3.3	i	-90.9*	-86.3*
O=S1(=O)N=C(N(CCO)/N=C/c2ccccc2)c2ccccc21	-4.0	i	?	nt
COc1ccc(S(=O)(=O)N2CCCOC2CNC(=O)C(=O)NCCc2ccco2)cc1 (stereo not given)	-0.6	i	-0.9	-2.9
Cc1cc(C(=O)OCC(=O)Nc2ccccc2C)c(C)o1	1.3	i	-1.9	7.4
O=C(O)c1cc(O)ccc1NC(=O)c1cccc2ccccc12	-1.3	i	-1.4	0.4
O=C(Nc1ccc(N2CCN(C(=O)c3ccccc3)CC2)cc1)c1ccc(Br)o1	-2.6	i	-20.0	-6.6
Cc1onc(-c2ccccc2Cl)c1C(=O)OCC(=O)Nc1ccc2c(c1)OCO2	-3.8	i	-13.7	-21.2
O=C(NNC(=O)C12CC3CC(CC(C3)C1)C2)c1ccccn1	0.4	i	-65.7*	-19.0
CN(C(=O)c1cc2ccccc2o1)c1c(N)n(Cc2ccccc2)c(=O)[nH]c1=O	-1.6	i	3.6	-13.2
Cc1[nH]n(-c2ccc([N+](=O)[O-])cc2)c(=O)c1C=NCCN1CCN(C(=O)c2ccc(Br)cc2)CC1	-0.9	-102.4%*	-2.9	-13.1
Cc1ccc(Nc2nnc(SCC(=O)NCC3CCCO3)s2)cc1 (stereo not given)	-1.8	i	?	-24.0
Cc1[nH]c(=O)[nH]c(=O)c1S(=O)(=O)N1CCCC(C(=O)N2CCN(c3ccccc3Cl)CC2)C1 (stereo not given)	-0.6	-124.4%*	4.3	-0.7
CC(C)(CCC(=S)N1CCOCC1)C1CCCCC1	-39.8*	i	3.0	11.1
SMILES	CCT modulator	Akt phos inh	Six1-Eya2 inh	CtBP-E1A inh
CN1/C(=C\C=O)C(C)(C)c2ccccc21	-0.4	i	-0.1	5.4
C(=N\NC1=Nc2cccc3cccc1c23)/c1ccccn1	0.6	i	?	nt
O=c1[nH]c2ccc(Cl)cc2c(-c2ccccc2)c1CN1CCOCC1	-4.7	i	-73.1*	-81.3*
CCOP(=O)(c1ccccc1)c1nc(-c2ccc(F)cc2)oc1N1CCCCC1 (stereo not given)	-9.3	-130.3%*	0.0	-3.6
Cc1cc(C(=O)Nc2nnc(C(F)(F)F)s2)cs1	-33.7*	i	-1.0	4.9
O=C(CCS(=O)(=O)c1ccccc1)Nc1ccc(Cl)cn1	-0.4	i	-3.4	4.3
Cc1c(C(=O)N2CCN(Cc3ccc4c(c3)OCO4)CC2)sc2ncnc(N3CCN(c4ccccc4F)CC3)c12	-73.5*	nt	-16.6	nt
COc1cc(NC(=O)COc2cc3oc(=O)cc(C)c3cc2Cl)cc(OC)c1OC	-59.3*	nt	-8.3	nt
